Screen size: about 5,400 compounds; about 190 (3.5%) showed an effect of 50% or more. This excerpt belongs to a sample that is enriched for strong results.

The experiment deals with Vero-E6. The experiment is described as follows: primary screen, phospholipidosis by LipidTOX staining; higher = more effect of the substance. As to conditions: 10 µM. Summed up:
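Drug-induced phospholipidosis detected with HCS LipidTOX Red reagent in Vero-E6 cells. Compounds tested at 10 μM, with amiodarone (10 μM) as positive control and DMSO (0.1 v/v %) as vehicle.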
On to `CC1=CC(=O)[N-]S(=O)(=O)O1`, for which the result_ITMP is listed as -5.65%. With `COCCOc1ccc2c(c1)ncn2-c1ccc2cccc(N3CCC(N)CC3)c2n1` the figure was 62.5%.

In the case of `Nc1ncnc2c1nc(Br)n2[C@@H]1O[C@@H]2COP(=O)([O-])O[C@H]2[C@H]1O`, the result_ITMP is reported as 15.8%. Consider `CC[C@H](C)[C@H](NC(=O)[C@H](CCC(=O)O)NC(=O)[C@H](CCC(=O)O)NC(=O)[C@H](Cc1ccccc1)NC(=O)[C@H](CC(=O)O)NC(=O)CNC(=O)[C@H](CC(N)=O)NC(=O)CNC(=O)CNC(=O)CNC(=O)CNC(=O)[C@@H]1CCCN1C(=O)[C@H](CCCNC(=N)N)NC(=O)[C@@H]1CCCN1C(=O)[C@H](N)Cc1ccccc1)C(=O)N1CCC[C@H]1C(=O)N[C@@H](CCC(=O)O)C(=O)N[C@@H](CCC(=O)O)C(=O)N[C@@H](Cc1ccc(O)cc1)C(=O)N[C@@H](CC(C)C)C(=O)O`, for which the result_ITMP is given as 0.65%. With `c1ccc(Cn2c(-c3ccc(OC[C@H](C4CCNCC4)n4c(-c5ccccc5)nc5ccccc54)cc3)nc3ccccc32)cc1` the figure was 13.3%; with `N[C@@]1(C(=O)O)CC[C@H](C(=O)O)C1.N[C@]1(C(=O)O)CC[C@@H](C(=O)O)C1`, -0.35%.

Regarding `C1CCC(N/C(=N/C23CC4CC(CC(C4)C2)C3)N2CCOCC2)CC1`, the result_ITMP is -0.26%. With `CC1(C)S[C@@H]2[C@H](NC(=O)[C@H](NC(=O)N3CCN(S(C)(=O)=O)C3=O)c3ccccc3)C(=O)N2[C@H]1C(=O)[O-]` the figure was -2.91%; with `COc1ccc2c(c1)N(C[C@H](C)CN(C)C)c1ccccc1S2`, 53%; with `Nc1cccc(CNC(=O)c2ccc(Oc3ccc(OCc4cccc(F)c4)cc3)nc2)c1`, -1.49%. On to `COc1cc2ncn(-c3cc(OCc4ccccc4C(F)(F)F)c(C(N)=O)s3)c2cc1OC`, for which the result_ITMP is reported as -2.1%. Under `CN(C)c1ccc2nc3ccc(N(C)C)cc3[s+]c2c1` stands 5.81%; under `CCCCCCCCCCCCCCCC(=O)OCCC1CCN(CCCN2c3ccccc3Sc3ccc(S(=O)(=O)N(C)C)cc32)CC1`, -5.2%; under `CC(Cc1cccc(C(F)(F)F)c1)NCCOC(=O)c1ccccc1` (stereo not shown), 6.92%. Under `CN1CCC[C@@H]1CCO[C@](C)(c1ccccc1)c1ccc(Cl)cc1` stands 90.6%; under `c1ccc(C2CN3CCSC3=N2)cc1` (stereo not shown) [R4A_0001404_001 / SPE_K73107279], -7.98%; under `Cn1nc(C(C)(C)C)cc1C(=O)N[C@@H](Cc1cccc(Cl)c1)C(=O)NCC#N`, -8.49%. Under `CC[C@]12C=CCN3CC[C@@]4(c5cc([C@@]6(C(=O)OC)C[C@H]7C[C@@H](C(C)(F)F)CN(Cc8c6[nH]c6ccccc86)C7)c(OC)cc5N(C)[C@H]4[C@@](O)(C(=O)OC)[C@@H]1OC(C)=O)[C@@H]32` stands 49.7%; under `C[C@@H](Oc1cc(-c2cnn(C3CCNCC3)c2)cnc1N)c1c(Cl)ccc(F)c1Cl`, 75%. For `NC[C@H]1O[C@H](O[C@H]2[C@H](O[C@@H]3O[C@H](CO)[C@@H](O)[C@H]3O)[C@@H](O)[C@H](N)C[C@@H]2N)[C@H](N)[C@@H](O)[C@@H]1O`, the result_ITMP is reported as -1.8%.

With `Cc1ncc(-c2csc(NC(=N)N)n2)[nH]1`, the result_ITMP came out at -2.01%. Consider `CC(C)NCC(O)COc1ccc(CC(N)=O)cc1` (stereo not shown) [R4A_0002533_001 / SPE_K44993696], for which the result_ITMP is given as -2.42%. Under `COc1cc(C(=O)NCC2(N(C)C)CCCC2)cc(OC)c1OCc1ccccc1` stands 25.4%. Under `CO[C@H]1CC[C@H](N(c2cc(C3=CCCCC3)sc2C(=O)[O-])C(=O)[C@H]2CC[C@H](C)CC2)CC1` stands -0.87%; under `O=C(c1ccc(F)c(F)c1Nc1ccc(I)cc1F)N1CC(O)([C@@H]2CCCCN2)C1`, 78.8%. For `COc1ccc(CCNCC(O)COc2cccc(C)c2)cc1OC` (stereo not shown), the result_ITMP came to 34.1%.

`CCOc1cc(C(=O)N2CCC(N3CCN(C)CC3)CC2)ccc1Nc1ncc2c(n1)N(C1CCCC1)c1ccccc1C(=O)N2C`: the result_ITMP is listed as 14.1%. For the compound `CCN1CCN(Cc2ccc(C(=O)Nc3ccc(C)c(Oc4ccc5c(c4)CC(=O)N5)c3)cc2C(F)(F)F)CC1`, the result_ITMP turned out to be 99.1%. With `COc1cc2ncnc(Nc3ccc(F)c(Cl)c3)c2cc1NC(=O)/C=C/CN1CCCCC1` the figure was 19.4%; with `CSc1ccccc1Nc1nc(N2CCNCC2)nc2c(NCC3CC3)ncnc12`, 79.3%; with `CN(CCCN1c2ccccc2CCc2ccccc21)CC(=O)c1ccc(Cl)cc1`, 13.8%. On to `Cc1ccccc1C(c1ccccc1C)N1C2CCC1CC(O)(c1ccccc1)C2` (stereo not shown), for which the result_ITMP is listed as -2.82%. For the compound `O=c1c(-c2ccc(O)cc2)coc2c(O[C@@H]3O[C@H](CO)[C@@H](O)[C@H](O)[C@H]3O)c(O)ccc12`, the result_ITMP is given as -5.15%. Regarding `CC1(C)CC[C@]2(NC(=O)C(C)(F)F)CC[C@]3(C)C(C(=O)C=C4[C@@]5(C)C=C(C#N)C(=O)C(C)(C)[C@@H]5CC[C@]43C)C2C1` (stereo partly shown), the result_ITMP is -22.1%. Under `Cc1ccc(Oc2ccccc2-c2csc(NC3=NCCCN3)n2)c(C)c1` stands 6.61%. With `N#CN/C(=N\c1ccncc1)NCCCCCCOc1ccc(Cl)cc1` the figure was 0.38%. In the case of `C#C[C@]1(O)CC[C@H]2[C@@H]3CCC4=CC(=O)CC[C@@H]4C3CC[C@@]21CC` (stereo partly shown), the result_ITMP is on record as -2.07%. Under `CCC[C@@H]1C[C@@H](C(=O)N[C@@H]([C@H]2O[C@H](SC)[C@H](OP(=O)(O)O)[C@@H](O)[C@H]2O)[C@H](C)Cl)N(C)C1` stands -1.73%; under `CCN1/C(=C/C(C)=O)Sc2ccc(OC)cc21`, -4.89%; under `OC[C@@H](O)[C@@H](O)[C@@H](O)CO`, -6.6%. Under `Clc1ccc2c(c1)N=C(N1CCNCC1)c1ccccc1N2` stands 77.7%; under `CCOc1cc2ncc(C#N)c(Nc3ccc(OCc4cccc(F)c4)c(Cl)c3)c2cc1NC(=O)/C=C/CN(C)C`, -0.47%; under `Cc1cc(Nc2ncc(Cl)c(Nc3ccccc3S(=O)(=O)C(C)C)n2)c(OC(C)C)cc1C1CCNCC1`, 50.9%.

On to `CCCC[C@@H](NC(=O)[C@@H](Cc1cn(C(=O)OC)c2ccccc12)NC(=O)[C@H](CC(C)(C)C)NC(=O)N1[C@H](C)CCC[C@@H]1C)C(=O)[O-]`, for which the result_ITMP is given as -3.76%.

On to `c1ccc(Cn2c(N3CCNCC3)nc3ccccc32)cc1`, for which the result_ITMP amounted to 51.9%. On to `Clc1ccc(C2(c3ccc(-c4cn[nH]c4)cc3)CCNCC2)cc1`, for which the result_ITMP is 96.9%. Under `O=S(=O)([O-])CCCS(=O)(=O)[O-]` stands -2.16%; under `COc1cccc(CN2C[Si](C)(C)O[Si](C)(C)C2)c1`, -1.81%; under `CN1[C@@H]2C[C@@H](O)C[C@H]1[C@@H]1O[C@@H]12`, 17.2%. Turning to `Cc1c(CN(C)C(=O)/C=C/C2=CNC3=NC(=O)CCC3=C2)oc2ccccc12`, the result_ITMP is given as -2.49%. Under `CC(C)Cc1ccc(C(C)C(=O)O)cc1` (stereo not shown) [R4A_0001344_001 / SPE_K14965640] stands 1.58%; under `NC(=O)c1cc[n+](CC2=C(C(=O)[O-])N3C(=O)[C@@H](NC(=O)[C@@H](c4ccccc4)S(=O)(=O)[O-])[C@H]3SC2)cc1`, 4.59%. Under `CN(C(=O)Cc1ccc(Cl)c(Cl)c1)[C@H](CN1CCCC1)c1ccccc1` stands 53.5%; under `CO[C@H]1/C=C/O[C@@]2(C)Oc3c(C)c(O)c4c(O)c(cc([O-])c4c3C2=O)NC(=O)/C(C)=C\C=C\C(C)[C@H](O)[C@@H](C)[C@@H](O)[C@@H](C)[C@H](OC(C)=O)[C@@H]1C` (stereo partly shown), -1.11%. With `O=C([O-])C1=C(CSc2nnnn2CS(=O)(=O)[O-])CS[C@@H]2[C@H](NC(=O)[C@H](O)c3ccccc3)C(=O)N12` the figure was 0.51%.

The values above are taken from article PMC13083723 (Patterns, 2026).
